Bioassay records: PubChem, National Center for Advancing Translational Sciences (NCATS)
S-ASM inh = inhibitors of human secretory acid sphingomyelinase; P17405; placental ASM, HMU-PC fluorogenic substrate, 60 min; Potency, µM (highest dose often 57.5 µM), for inactives: top-dose activity change, negative = inhibition, most hits filed as inhibitors; actives 0.006% (n = 340,000); AID 504937; note: potency is the fitted concentration of half-maximal effect
Target sequence (P17405 47-631 limits assumed): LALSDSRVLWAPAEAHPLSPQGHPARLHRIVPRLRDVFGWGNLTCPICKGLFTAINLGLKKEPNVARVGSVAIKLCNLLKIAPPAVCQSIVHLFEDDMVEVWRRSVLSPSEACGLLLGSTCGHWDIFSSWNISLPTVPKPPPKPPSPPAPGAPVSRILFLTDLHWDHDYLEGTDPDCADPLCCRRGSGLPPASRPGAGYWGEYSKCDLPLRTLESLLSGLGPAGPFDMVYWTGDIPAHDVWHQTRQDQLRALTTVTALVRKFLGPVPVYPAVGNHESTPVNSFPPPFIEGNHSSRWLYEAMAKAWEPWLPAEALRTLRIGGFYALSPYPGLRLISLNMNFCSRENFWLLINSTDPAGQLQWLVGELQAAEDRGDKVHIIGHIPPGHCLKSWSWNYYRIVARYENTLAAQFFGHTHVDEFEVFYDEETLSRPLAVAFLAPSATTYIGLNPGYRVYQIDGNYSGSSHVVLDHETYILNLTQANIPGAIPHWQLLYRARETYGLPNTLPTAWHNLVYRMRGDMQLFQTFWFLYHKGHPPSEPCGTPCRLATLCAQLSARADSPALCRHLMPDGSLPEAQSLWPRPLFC
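Human placenta-derived ASM preincubated with compound 10 min at room temperature, then reacted with 9 uM (final) fluorogenic HMU-PC substrate for 60 min at 37 C. Stop solution raises pH to 10; fluorescence read at Ex 386/Em 447 nm.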
KB-V1 cytotox = KB-V1 MDR subline cytotoxicity; KB-V1 MDR cells viability, CellTiter-Glo, 72 h; Potency, µM (top dose mostly 46.1 µM), hits mostly cytotoxic; actives 3.4% (n = 400,000); note: potency is the fitted concentration of half-maximal effect; % is set by controls: 0 for no effect and ±100 for the full control effect; nearly all actives have a fitted effect of over 60% in size
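Following 72 h at 37 degrees C with compound, KB-V1 cell viability was read by CellTiter-Glo luminescence, medium being phenol-red-free DMEM plus 10% FBS; concentration-response parameters came from normalized, curve-fitted qHTS data.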
KB-3-1 tox = kills parental KB-3-1 adenocarcinoma cells; KB-3-1 viability, CellTiter-Glo ATP luminescence, 72 h; Potency, µM (doses to about 46.1 µM), most hits filed as cytotoxic; actives 1.4% (n = 400,000); AID 1347075; note: potency is the fitted concentration of half-maximal effect; % is set by controls: 0 for no effect and ±100 for the full control effect; nearly all actives have a fitted effect of over 60% in size
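Screening of KB-3-1 cells (DMEM, 10% FBS, phenol-red free) ran from lowest to highest compound concentration; after 72 h at 37 °C viability was read luminescently and curves fitted.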
SW480 rerep = inducers of DNA re-replication in SW480 colon cancer cells; SW480 DNA re-replication, Hoechst DNA content imaging, 48 h; Potency, µM (titrated, usually from 46.1 µM), inactives show at the highest dose re-replication activation, usual class: activators; actives 1.8% (n = 340,000); note: potency is the fitted concentration of half-maximal effect; % of control where 0% means no effect; nearly all actives have a fitted effect of over 55% in size
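SW480 cells exposed to compounds for 48 hr at 37 C, 5% CO2, then Hoechst-stained 40 min. Nuclear DNA content imaged by fluorescence scanning (405 nm excitation, 500-530 nm emission); re-replication scored as increased high-intensity nuclei.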
Giardia kill = kills Giardia lamblia; Giardia lamblia trophozoite viability; actives 0.15% (n = 340,000); activity change, % at 7.66 µM, hits read low; in the data active = activity change below about -80%; inconclusive = between about -30% and that limit;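 note: parasites exposed to compound for two days anaerobically before the ATP read; % is set by controls: 0 for no effect and ±100 for the full control effect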
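Compounds were tested on trophozoites seeded at 100 cells/well and held 48 hrs at 37 deg C anaerobically. An ATP-based luminescent kit measured the remaining live cells.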
MCF10A rerep = inducers of DNA re-replication in MCF 10A breast cells; Potency, µM (doses to about 46.1 µM), inactives show at the highest dose activity, positive = re-replication, hits mostly activators; actives 2.9% (n = 350,000); AID 624296; MCF 10A DNA re-replication, Hoechst nuclear intensity, 48 h; note: potency is the fitted concentration of half-maximal effect; % of control where 0% means no effect; nearly all actives have a fitted effect of over 50% in size
Starred values were filed as active, the others as inactive; i = inactive; ? = inconclusive; . = no result given; [ ] = remark or other dose. Hits are enriched below; roughly 6.9% of the tested compounds scored in any of these assays. Unless noted, calls come from the whole dose curve; as a rule, active = well fitted curve in the direction sought with a large enough effect; inconclusive = small, poorly fitted or top-dose-only effect, or another doubt; inactive = no such curve, though single readings can be large; an effect the other way counts as inactive or inconclusive.

SMILES	S-ASM inh	KB-V1 cytotox	KB-3-1 tox	SW480 rerep	Giardia kill	MCF10A rerep
N#Cc1cccc(C(=O)C(=O)N2CCCN(Cc3ccc(F)cc3)CC2)c1	.	?	i	.	.	.
CC(=O)c1cccc(NC(=O)c2cccc(N3C(=O)c4ccccc4C3=O)c2)c1	-5.7%	i	i	-6.7%	5.8	13.1%
CC1(Cc2ccccc2Cl)C(=O)Nc2ccc(OC(F)(F)F)cc21 (centres undefined)	.	i	i	.	.	.
CN1CCN(C2CN(Cc3cn(Cc4ccc(C(F)(F)F)cc4)nn3)S(=O)(=O)C2)CC1 (centres undefined)	.	i	i	.	.	.
CCCSC1=NC2(CCN(C(=O)NC3CCCCC3)CC2)N=C1c1ccc(Cl)cc1	.	i	i	.	.	.
CCC(C(=O)NCc1ccccc1Cl)n1nc(C)c2sc3ccccc3c2c1=O (centres undefined)	.	i	i	.	.	.
COc1ccc(CC2C(=O)NC(C)C(=O)N(C)C3Cc4ccc(cc4)Oc4cc(ccc4O)CC(C(=O)NC(C)C(=O)NC(C)C(=O)N2C)N(C)C3=O)cc1 (centres undefined)	5.6%	i	0.231µM*	4.61µM*	-5.6	?
O=C(N/N=C/c1ccc2c(c1)OCO2)c1cc(-c2ccco2)nc2ccccc12	26.8%	?	?	14.6µM*	-12.5	?
Cc1nc2ccccc2n1Cc1ccc(Cl)cc1	1.2%	7.31µM*	?	?	-27.8	?
CCc1ccc2nc(SCC(=O)N(CC)CC)c(C#N)cc2c1	-1.7%	13µM*	i	1.4%	5.1	?
NCCCN(Cc1ccc(Cl)cc1)c1ccc(Br)cn1	.	.	.	.	3.2	.
c1ccc(Cn2nnc3c(NCc4ccc5c(c4)OCO5)ncnc32)cc1	2.2%	i	i	-2.5%	-7.4	7.5%
COc1ccc(-c2cnn3c(N)c(S(=O)(=O)C(C)(C)C)cnc23)cc1	-6.0%	14.6µM*	i	?	15.8	15.4%
COc1cc(C2CC(=O)N(c3ccc(C)cc3)C(=O)C2)cc(OC)c1OC	4.6%	4.61µM*	4.61µM*	3.66µM*	23.3	6.51µM*
COc1ccc2c(c1)N(C[C@@H](C)CN(C)C)c1ccccc1S2	.	.	.	-4.8%[20.6 µM]	.	2.6%[20.6 µM]
CSc1nc2ccc(S(=O)(=O)N3CCCCC3)cc2s1	0.5%	?	?	-7.2%	-6.5	-0.8%
O=C(N/N=C/c1ccc2c(c1)OCO2)c1ccc2c(c1)OCCO2	2.8%	i	16.4µM*	?	9.8	?
CCOc1ccc(NC(=O)C(C)Sc2nc3ncccc3o2)cc1 (centres undefined)	.	i	i	.	.	.
CCOC(=O)c1cnc(-n2nc(C)cc2C)nc1Nc1ccc(C)cc1	0.6%	1.03µM*	i	-6.6%	-18.2	6.0%
COc1cc(C(=O)Oc2ccccc2/C=N/NC(=O)c2ccc(Cl)cc2)cc(OC)c1OC	-5.7%	?	5.17µM*	?	8.3	?
N#CC1=C2SCC(O)(c3ccccc3)N2C(=O)CC1c1ccccc1 (centres undefined)	-6.9%	1.84µM*	1.3µM*	11.6µM*	2.1	5.8µM*
COc1ccc(NC(=O)CS(=O)CC(=O)Nc2cc(Cl)ccc2OC)cc1 (centres undefined)	-1.3%	20.6µM*	i	0.5%	-0.2	10.5%
O=C(CCCc1nc2ccccc2s1)NCc1ccc(F)cc1	3.8%	i	i	-1.0%	11.5	17.2%
CCCCCCn1c(=O)[nH]c2c(c1=O)CCC2	2.9%	i	i	4.5%	-8.1	5.3%
CCOc1ccc(C(=O)Nc2cc(S(=O)(=O)Nc3ccccc3Cl)ccc2N2CCOCC2)cc1	-3.1%	6.51µM*	i	13.2%	-1.2	3.8%
SMILES	S-ASM inh	KB-V1 cytotox	KB-3-1 tox	SW480 rerep	Giardia kill	MCF10A rerep
Cc1ccc(C(=O)Nc2ccc(C(=O)O)cc2)cc1S(=O)(=O)N1CCC(C)CC1	.	i	i	.	.	.
O=C(Nc1ncc2c(n1)-c1ccccc1CC2)c1ccc(Cl)cc1	-1.7%	9.2µM*	i	13.7%	5.7	9.7%
Cc1ccc(S(=O)(=O)NCCc2nnc3ccc(SCc4ccc(F)cc4)nn23)cc1	.	i	i	.	.	.
Cc1ccc(C)c(N2CCN(C3C(=O)Nc4ccccc4-n4nnnc43)CC2)c1 (centres undefined)	.	11.6µM*	14.6µM*	.	.	.
COc1cc(/C=N/NC(=O)c2ccc(CN3c4cccc5cccc(c45)S3(=O)=O)cc2)cc(OC)c1O	32.3%	i	i	17.0%	-0.8	16.4µM*
Cc1[nH]c(C)c(S(=O)(=O)NCc2ccco2)c1C(=O)N1CCCCC1	3.3%	i	i	?	8.8	0.3%
O=C(O)c1cccc(Nc2c([N+](=O)[O-])c(=O)oc3ccccc23)c1	-0.2%	?	i	26.3%	-1.4	1.9%
O=C(CCS(=O)(=O)c1cccc2nsnc12)Nc1ccc(F)cc1	.	i	i	.	.	.
Cc1ccc(N2N=C(c3ccc(F)cc3)CC2c2ccco2)cc1 (centres undefined)	i	i	i	?	0.6	5.8µM*
CC(=O)N/N=C/c1c(C)[nH]n(-c2ccccc2)c1=O	3.9%	?	i	25.6%	4.9	-7.9%
Cc1cc(C)c2c(=O)[nH]c(SCC(=O)c3ccc(C(C)C)cc3)nc2n1	-4.6%	16.4µM*	i	-6.1%	22.2	?
C=CCn1c2ccccc2c(=O)c2cc(C#CC3(O)CCCCC3)ccc21	i	i	?	9.2µM*	?	?
O=C(COC(=O)/C(=C/c1cccs1)c1cccs1)NC(c1ccccc1)c1ccccc1	-2.9%	8.2µM*	i	2.8%	-13.5	0.6%
COc1ccc(-c2cc(-c3ccc(C)cc3)nc3c2COc2ccccc2-3)cc1	.	i	i	.	.	.
COc1cc2c(cc1NC(=O)CCCCCN1C(=O)CCC1=O)oc1ccccc12	-12.0%	7.31µM*	i	5.7%	6.1	0.8%
O=C(Nc1ccsc1C(=O)NC1CCCCC1)c1ccccc1	-17.5%	4.61µM*	i	2.9%	9.4	12.2%
CC1(NC(=O)Cn2cc(C(F)(F)F)ccc2=O)CCS(=O)(=O)C1 (centres undefined)	6.0%	i	i	-2.6%	3.2	-3.5%
Cc1ccccc1CN(C)CCc1ccccn1	-3.3%	i	i	-2.4%	1.1	0.651µM*
Cc1ccccc1N(C)C1=N[S+](=O)([O-])c2ccccc21	.	i	i	.	.	.
COc1cccc(C2C3=C(N=c4s/c(=C\c5cccc(O)c5)c(=O)n42)c2ccccc2CC3)c1OC (centres undefined)	-8.8%	16.4µM*	?	?	-4.1	8.8%
